Measured values taken from the supplement of paper PMC10338343.
± gives the standard deviation.

What was measured:
[1] = system: MILI (PIWIL2) piRISC loaded with L1MC piRNA (26 nt); experiment: pre-steady-state target cleavage rate (min^-1); guide: L1MC piRNA 5'p-UAACUAAAUACUAUGCAAGCUGUAGG; higher = faster piRNA-guided slicing of the target;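 note: 1 nM active piRISC with 0.1 nM target library at 33 °C single turnover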
Procedure, shortened: (§1)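 Three pooled Cleave-'n-Seq trials supplied the data, with k3 capped at 0.0001 min^-1. In each, […] transcribed, DNA-blocked target RNA library and 1 nM active affinity-purified piRISC with one synthetic guide reacted in HEPES–potassium acetate buffer at 33 °C for 0–8 or 0–960 min, with or without 500 nM GTSF1 partner protein. Uncleaved targets were sequenced and normalised to depth and to weakly complementary targets. A burst-and-steady-state fit provided the pre-steady-state cleavage rate.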

[2] = system: EfPiwi piRISC loaded with L1MC piRNA (26 nt); experiment: pre-steady-state target cleavage rate (min^-1); auxiliary factor: 500 nM Ephydatia muelleri Gtsf1; guide: L1MC piRNA 5'p-UAACUAAAUACUAUGCAAGCUGUAGG; MIWI and MILI are mouse PIWI proteins and EfPiwi is from a freshwater sponge; tags in brackets are library labels; higher = faster piRNA-guided slicing of the target
Procedure, shortened: as §1

[3] = auxiliary factor: 500 nM mouse GTSF1
[4] = auxiliary factor: none (no GTSF1)

Sequence | pre-steady-state target cleavage rate [1, 3] | pre-steady-state target cleavage rate [1, 4] | pre-steady-state target cleavage rate [2]
UCCUGGAAAGCUUGCAUAGUAUUUAGUUA | 0.276 ± 0.016 | 0.00624 ± 0.0022 | 0.035 ± 0.0098
UCCUCCUACUGCUUGGAUAGUAUUUAGUUA | 0.223 ± 0.016 | 0.011 ± 0.0023 | 0.064 ± 0.012
UCCUGGAUGUGCUUGUAUAGUAUUUAGUUA | 0.142 ± 0.017 | 0.0136 ± 0.004 | 0.0218 ± 0.0071
UCCUGGUACAGCUAGCAUAGUAUUUAGUAA | 0.201 ± 0.022 | 0.00371 ± 0.0023 | 0.00365 ± 0.0021
UCCUGCUUGUGCUUGCAUAGUAUUUAGUUA | 0.13 ± 0.017 | 0.00616 ± 0.0025 | 0.00618 ± 0.0027
UCCUGGAUGUGGCUUGCAUAGUAUUUAGUUA | 0.163 ± 0.017 | 0.0089 ± 0.0042 | 0.0125 ± 0.0049
UCCUCCUACAGCUUGCAUAGUAUUUGGUUA | 0.279 ± 0.024 | 0.00706 ± 0.0026 | 0.00583 ± 0.0021
UCCUGCUACAGCUUGCAUAGUAUCUAGUUA | 0.265 ± 0.033 | 0.00553 ± 0.0025 | 0.00723 ± 0.0019
UCCUCCUACAGGUUGCAUAGUAUUUAGUAA | 0.233 ± 0.017 | 0.00603 ± 0.0015 | 0.00547 ± 0.0022
UCCUGCUACACCUUGCAUAGUAUUUAGUUA | 0.214 ± 0.018 | 0.0087 ± 0.0022 | 0.0124 ± 0.0048
UCCUGGUAGUCCUUGCAUAGUAUUUAGUAA | 0.113 ± 0.025 | 0.00362 ± 0.003 | 0.00627 ± 0.0035
UCCUGGAUGGGCUUGCAUAGUAUUUAGUUA | 0.17 ± 0.021 | 0.0171 ± 0.0035 | 0.0238 ± 0.0063
UCCUCCUACAGCUUGGAUAGUAUAUAGUUA | 0.195 ± 0.022 | 0.0033 ± 0.0023 | 0.00941 ± 0.0032
UCCUGGAUGUCCUUGUAUAGUAUUUAGUUA | 0.119 ± 0.018 | 0.0121 ± 0.0026 | 0.00424 ± 0.0024
UCCUGGUUCAGCUUGCAUAGUAUUUAGUAA | 0.144 ± 0.028 | 0.00573 ± 0.0029 | 0.00696 ± 0.0035
UCCUGGUACAGCUAGCAUAGUAUUUAGUUA | 0.259 ± 0.017 | 0.00964 ± 0.0026 | 0.0085 ± 0.0027
UCCUGGUACAGGUUGCAUACUAUUUAGUUA | 0.111 ± 0.033 | 0.00543 ± 0.0028 | 0.00258 ± 0.002
UCCUGGAAGAGCUUGCAUAGUAUUUAGAUA | 0.182 ± 0.034 | 0.00463 ± 0.0025 | 0.00519 ± 0.0023
UCCUGGAUGUCCUUUGCAUAGUAUUUAGUUA | 0.0866 ± 0.015 | 0.0072 ± 0.0024 | 0.00785 ± 0.0043
UCCUGGAUCAGCUUGCAUAGUAAAUAGUUA | 0.171 ± 0.024 | 0.00496 ± 0.0026 | 0.00673 ± 0.0027
UCCUGGAACAGCUACCAUAGUAUUUAGUUA | 0.174 ± 0.016 | 0.00403 ± 0.0022 | 0.00309 ± 0.0026
UCCUGGUACAGCUGGCAUAGUAUUUAGUUA | 0.199 ± 0.022 | 0.0121 ± 0.0031 | 0.0113 ± 0.0038
UCCUGGAUCAGUUUGCAUAGUAUUUAGUUA | 0.24 ± 0.02 | 0.0104 ± 0.0027 | 0.128 ± 0.021
UCCUGGAUCAGGUUGCAUAGUUUUUAGUUA | 0.023 ± 0.0088 | 0.00644 ± 0.0022 | 0.00481 ± 0.0024
UCCUGGAUCAGCUUGCAAAGUAUUUAGUUA | 0.151 ± 0.015 | 0.00946 ± 0.0023 | 0.0218 ± 0.0057
UCCUGGAACAGCUUGCAUAGUAUUUAGGUUA | 0.23 ± 0.041 | 0.00413 ± 0.0032 | 0.00305 ± 0.0027

Sequence | pre-steady-state target cleavage rate [1, 3] | pre-steady-state target cleavage rate [1, 4] | pre-steady-state target cleavage rate [2]
UCCUCCUCAGCUUGCAUAGUAUUUAGUUA | 0.258 ± 0.015 | 0.00784 ± 0.0019 | 0.0735 ± 0.017
UCCUCCUACAGCUUGCAUAGUUUUAGUUA | 0.0249 ± 0.0085 | 0.0026 ± 0.0026 | 0.00276 ± 0.0023
UCCUCCUAGCAGCUUGCAUAGUAUUUAGUUA | 0.295 ± 0.018 | 0.011 ± 0.0028 | 0.0339 ± 0.0083
UCCUGGUACAGCUAGGAUAGUAUUUAGUUA | 0.191 ± 0.026 | 0.00723 ± 0.0022 | 0.00331 ± 0.0017
UCCUCCUACAGCAAGCAUAGUAUUUAGUUA | 0.281 ± 0.014 | 0.00806 ± 0.0019 | 0.0493 ± 0.018
UCCUCCUACUCCUUGCAUAGUAUUUAGUUA | 0.261 ± 0.021 | 0.0087 ± 0.0018 | 0.165 ± 0.046
UCCUGGAUGAGCUUGCAUAGUAUAUAGUUA | 0.24 ± 0.031 | 0.00759 ± 0.0023 | 0.00625 ± 0.0026
UCCUCCUACAGCUUGGUUAGUAUUUAGUUA | 0.269 ± 0.016 | 0.00996 ± 0.0021 | 0.0149 ± 0.006
UCCUCCUACAGCUAGCAUAGUAUAUAGUUA | 0.192 ± 0.03 | 0.00339 ± 0.0026 | 0.00495 ± 0.0026
UCCUGCUACAGCUUGCAUAGUAUAUUAGUUA | 0.389 ± 0.042 | 0.00735 ± 0.0029 | 0.0185 ± 0.0079
UCCUCCUACACGUUGCAUAGUAUUUAGUUA | 0.321 ± 0.021 | 0.00729 ± 0.0026 | 0.136 ± 0.035
UCCUCCUACAGCUUGCAUAGUAUUCAGUUA | 0.229 ± 0.034 | 0.00319 ± 0.0024 | 0.0063 ± 0.0029
UCCUGGUACAGCUUGGCAUAGUAUUUAGUUA | 0.4 ± 0.093 | 0.00473 ± 0.0036 | 0.05 ± 0.016
UCCUGGAUGUGCUUACAUAGUAUUUAGUUA | 0.122 ± 0.015 | 0.0117 ± 0.0028 | 0.0113 ± 0.0041
UCCUGGAUCAGCUUGCAUAGUAUAUAGUUA | 0.268 ± 0.017 | 0.00895 ± 0.0025 | 0.0716 ± 0.02
UCCUGGUACAGGUUGCAUAGUAUUUAGUUA | 0.217 ± 0.022 | 0.0148 ± 0.004 | 0.0211 ± 0.0053
UCCUGGAUCAGCUUUGCAUAGUAUUUAGUUA | 0.297 ± 0.016 | 0.0075 ± 0.0028 | 0.103 ± 0.023
UCCUGCUACAGCUUGCAUAGUAGUUAGUUA | 0.127 ± 0.03 | 0.00253 ± 0.0025 | 0.00461 ± 0.0015
UCCUGGAUGUGCUUGCAUAGUAUUUAGUCA | 0.117 ± 0.018 | 0.00487 ± 0.0035 | 0.00263 ± 0.0019
UCCUGGAUGUGCUCUGCAUAGUAUUUAGUUA | 0.137 ± 0.015 | 0.0108 ± 0.0039 | 0.00925 ± 0.0031
UCCUGGAUCAGCUUGCAUAGUAUUUAGUAA | 0.24 ± 0.016 | 0.00751 ± 0.0025 | 0.00774 ± 0.0024
UCCUGGAUCACCUUGCAAAGUAUUUAGUUA | 0.0687 ± 0.012 | 0.0045 ± 0.0025 | 0.00506 ± 0.0019
UCCUGGAACACCUUGCAUUGUAUUUAGUUA | 0.14 ± 0.018 | 0.00474 ± 0.0027 | 0.00411 ± 0.0026
UCCUGCGACAGCUUGCAUAGUAUUUAGUUA | 0.298 ± 0.016 | 0.00828 ± 0.0026 | 0.0339 ± 0.0075
UCCUGGAUGAGCAUGCAAAGUAUUUAGUUA | 0.056 ± 0.011 | 0.00571 ± 0.002 | 0.00414 ± 0.0036
